The source of these data is PubChem BioAssay (NCATS).

The target in experiment [1] is 3',5'-cyclic-AMP phosphodiesterase 4B (Homo sapiens) (UniProt Q07343). The experiment in a line: qHTS Assay for Inhibitors of PDE-IV (AID 607; active means well fitted activation curve with a large enough effect in the main read-out, with a control signal flat, not every such curve was filed as active). In a few lines:
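ACTOne HEK293 cells carry a modified cAMP-gated CNG channel and express endogenous PDE4; plated 1000 cells/well, compounds up to 22.9 uM final. Membrane-potential dye fluorescence (ex 535/em 590) was read; parental cells received 10 uM forskolin + 100 uM RO 20-1724.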
(In general: qHTS replaces the single test concentration by a dilution series.)

In experiment [2] the target is Cytochrome P450 2C9 (Homo sapiens) (UniProt P11712). The experiment in a line: qHTS Assay for Inhibitors and Substrates of Cytochrome P450 2C9 (AID 883). Further: nearly all actives have a fitted effect of over 60% in size. In a few lines: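 Human CYP2C9 (10nM) with Luciferin-H at 100uM (its KM) in 25mM KPO4; compound preincubated 10 min at 37C, then NADPH regeneration for 60 min at 37C. Luciferin read by luminescence after detection reagent; normalized to 57uM sulphaphenazole as full inhibition.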

Experiment [3] deals with Cytochrome P450 3A4 (Homo sapiens) (UniProt P08684). The experiment in a line: qHTS Assay for Inhibitors and Substrates of Cytochrome P450 3A4 (AID 884). Further: nearly all actives have a fitted effect of over 50% in size. Further: potency means the concentration at half of the fitted maximal effect. In outline:
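20 nM human CYP3A4 with 25 uM Luciferin-PPXE (at KM) in 200 mM KPO4, preincubated 10 min with compound; NADPH regeneration started a 60 min RT reaction. Luciferin detected by luminescence, normalized to 57 uM ketoconazole as full inhibition.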

The target of experiment [4] is Guanine nucleotide-binding protein G(i) subunit alpha-1 (Homo sapiens) (UniProt P63096). The experiment in a line: qHTS Assay for Inhibitors of RGS12 GoLoco Motif Activity (Green Fluorophore) (AID 879).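 Further: negative values mean loss of peptide binding seen as reduced polarization.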 In a few lines:
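Fluorescence polarization assay: 50 nM Gαi1 with 10 nM FITC-labeled RGS12 GoLoco peptide in 10 mM Tris pH 7.5, 150 mM NaCl, 0.1 mM GDP, 0.05% NP40, 10 min at room temperature with compound.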

Experiment [5] has as its target Cytochrome P450 3A4 (Homo sapiens) (UniProt P08684). The experiment in a line: qHTS Assay for Activators of Cytochrome P450 3A4 (AID 885). Further: nearly all actives have a fitted effect of over 65% in size. In outline:
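20nM CYP3A4 + 25uM Luciferin-PPXE (=KM), 200mM KPO4; cpd 10 min RT; NADPH regen, 60 min RT; stop w/ detection buffer, 20 min; luminescence. Normalized to 57 uM ketoconazole.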

In experiment [6] the target is Cytochrome P450 2D6 (Homo sapiens) (UniProt P10635). The experiment in a line: qHTS Assay for Inhibitors and Substrates of Cytochrome P450 2D6 (AID 891). Further: nearly all actives have a fitted effect of over 60% in size. Further: potency means the concentration at half of the fitted maximal effect. In a few lines: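 Human CYP2D6 (5 nM) with 30 uM Luciferin-ME EGE (at Km) in 100 mM KPO4, compound preincubated 10 min, then NADPH regeneration system for 60 min at room temperature. Luciferin read by luminescence; normalized to 1.43 uM quinidine.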

Experiment [7] in a line: Cellular Toxicity (caspase-3) HepG2 (AID 654).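 Further: cells exposed to compound for 16 hours before reading.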 In a few lines:
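HepG2 cells (1500/well) in complete medium were treated with compounds for 16 hr at 37 °C. Caspase-3/7 activity was then read as luminescence from peptide-aminoluciferin cleavage. AC50 came from Hill fits, normalized to DMSO and 100 uM tamoxifen.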

Experiment [8] in a line: Cellular Toxicity (caspase-3) HUV-EC-C (AID 656). In a few lines: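 HUV-EC-C cells (1000/well) in complete medium, compound-treated 16 h at 37 °C; caspase-3/7 activity read by Caspase-Glo 3/7 luminescence. Normalized to DMSO (basal) and 100 uM tamoxifen (100%); AC50 from Hill-equation concentration-response fits.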
A short description of experiment [9]: Cellular Toxicity (caspase-3) SHSY5Y (AID 657). In outline: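 SH-SY5Y human neuroblastoma cells, 1500/well, exposed to compound for 16 hours at 37 °C in complete medium. Caspase-3/7 activity read by Caspase-Glo luminescence after 1 hr at room temperature, normalized to DMSO and 10 uM staurosporine; AC50 from Hill fit.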
Experiment [10] in a line: Cellular Toxicity (caspase-3) BJ (AID 658). In a few lines: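 BJ human foreskin fibroblasts, 1000 cells/well, treated 16 hours at 37 °C in complete medium; caspase 3/7 activity by Caspase-Glo luminescence after 1 hr at room temperature. Normalized to DMSO and 10 uM staurosporine; AC50 from Hill fits.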
Experiment [11] in a line: Cellular Toxicity (caspase-3) MRC-5 (AID 659). As to conditions: Potency: caspase-3 activation. In outline: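 MRC-5 human normal lung fibroblasts, 1500 cells/well, treated 16 h at 37 °C in complete medium. Caspase 3/7 measured by Caspase-Glo luminescence after 1 h at room temperature. Normalized to DMSO and 10 uM staurosporine; AC50 from Hill fit.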
Experiment [12] can be described thus: Cellular Toxicity (caspase-3) Mesangial (AID 660). In a few lines: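 Human renal glomerular mesangial cells (1000/well) were treated with compounds for 16 h at 37 °C in complete medium, then caspase 3/7 activity was read by Caspase-Glo luminescence. Data were normalized to DMSO and 100 uM tamoxifen; AC50 from Hill fits.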
Experiment [13] is described as follows: Cellular Toxicity (caspase-3) SK-N-SH (AID 661). In a few lines: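 SK-N-SH human neuroblastoma cells (1500/well) were treated with compounds for 16 hr at 37 °C in complete medium; caspase 3/7 activity was read by Caspase-Glo luminescence. AC50 came from Hill fits of data normalized to DMSO and 10 uM staurosporine.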
Experiment [14] can be described thus: Cellular Toxicity (caspase-3) H-4-II-E (AID 663).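 Further: cells exposed to compound for 16 hr before readout.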 The settings on record: Potency: caspase-3 activation. In outline: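 Rat hepatoma H-4-II-E cells (1500/well) plated 5 hr, then exposed to compound titrations for 16 hr at 37 °C. Caspase-Glo 3/7 luminescence read after 20 min at RT; data normalized to DMSO and 100 uM tamoxifen, AC50 from Hill fits.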
Experiment [15] is described as follows: Cellular Toxicity (caspase-3) N2a (AID 665).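 Further: compound exposure lasted 16 h at 37 °C before readout.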 The settings on record: Potency: caspase-3 activation. In outline:
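Mouse N2a neuroblastoma cells (1500/well) were treated with compounds for 16 h at 37 °C, then caspase-3/7 activity was read by Caspase-Glo luminescence after 1 h at room temperature. Data were normalized to DMSO and 10 uM staurosporine; AC50 from Hill fits.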

Experiment [16] is described as follows: Cellular Toxicity (caspase-3) NIH 3T3 (AID 666).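 Further: caspase signal read after 16 h compound exposure.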 In outline: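 Mouse NIH 3T3 fibroblasts (1000 cells/well) were treated with compound for 16 hr at 37°C in complete medium; caspase-3/7 activity was read by Caspase-Glo luminescence. Normalized to DMSO and 100 uM tamoxifen; AC50 from Hill fits.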
The nature of experiment [17]: Cellular Toxicity (caspase-3) Renal Proximal Tubule (AID 667).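 Further: cells exposed to compound for 16 hours at 37 °C before detection.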 In outline: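 Freshly isolated primary rat kidney proximal tubule cells, 1000/well, treated 16 hr at 37 °C, then Caspase-Glo 3/7 luminescence after 1 hr. Normalized to DMSO and 10 uM staurosporine; AC50 from Hill fit.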

Values without a mark were called inactive. Records with an inconclusive call do not appear. A call without a number means that no potency is given here. Active and inactive are the calls of the source. Unless noted, the call rests on the fitted dose curve; in most records, active means well fitted curve in the direction sought with a large enough effect; inconclusive means small, poorly fitted or top-dose-only effect, or another doubt; inactive means no such curve, though single readings can be large; an effect the other way counts as inactive or inconclusive.

Sequence of Guanine nucleotide-binding protein G(i) subunit alpha-1 (Homo sapiens) (P63096 whole entry, looked up): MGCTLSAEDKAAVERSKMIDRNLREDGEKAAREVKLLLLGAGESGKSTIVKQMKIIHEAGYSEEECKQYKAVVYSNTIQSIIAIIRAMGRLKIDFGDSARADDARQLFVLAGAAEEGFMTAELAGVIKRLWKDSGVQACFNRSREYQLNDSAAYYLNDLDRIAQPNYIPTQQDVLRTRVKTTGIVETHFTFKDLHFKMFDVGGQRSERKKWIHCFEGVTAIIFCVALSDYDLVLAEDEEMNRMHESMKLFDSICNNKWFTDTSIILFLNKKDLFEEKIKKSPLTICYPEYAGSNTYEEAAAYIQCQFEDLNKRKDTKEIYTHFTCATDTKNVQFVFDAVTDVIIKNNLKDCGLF
Sequence of Cytochrome P450 3A4 (Homo sapiens) (P08684 whole entry, looked up): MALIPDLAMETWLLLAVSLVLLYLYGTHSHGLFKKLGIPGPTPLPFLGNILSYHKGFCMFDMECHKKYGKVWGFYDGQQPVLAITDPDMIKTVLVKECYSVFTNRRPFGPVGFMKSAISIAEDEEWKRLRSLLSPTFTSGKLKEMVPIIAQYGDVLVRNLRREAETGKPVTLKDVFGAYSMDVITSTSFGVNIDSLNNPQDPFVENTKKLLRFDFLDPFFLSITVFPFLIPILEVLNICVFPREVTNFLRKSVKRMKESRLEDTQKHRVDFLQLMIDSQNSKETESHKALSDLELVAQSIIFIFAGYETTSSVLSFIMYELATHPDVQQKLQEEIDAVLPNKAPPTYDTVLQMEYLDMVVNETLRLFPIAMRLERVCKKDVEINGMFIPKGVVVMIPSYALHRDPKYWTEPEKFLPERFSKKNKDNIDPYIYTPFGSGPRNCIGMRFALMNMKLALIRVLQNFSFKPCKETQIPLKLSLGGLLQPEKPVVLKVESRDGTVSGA
Sequence of Cytochrome P450 2C9 (Homo sapiens) (P11712 whole entry, looked up): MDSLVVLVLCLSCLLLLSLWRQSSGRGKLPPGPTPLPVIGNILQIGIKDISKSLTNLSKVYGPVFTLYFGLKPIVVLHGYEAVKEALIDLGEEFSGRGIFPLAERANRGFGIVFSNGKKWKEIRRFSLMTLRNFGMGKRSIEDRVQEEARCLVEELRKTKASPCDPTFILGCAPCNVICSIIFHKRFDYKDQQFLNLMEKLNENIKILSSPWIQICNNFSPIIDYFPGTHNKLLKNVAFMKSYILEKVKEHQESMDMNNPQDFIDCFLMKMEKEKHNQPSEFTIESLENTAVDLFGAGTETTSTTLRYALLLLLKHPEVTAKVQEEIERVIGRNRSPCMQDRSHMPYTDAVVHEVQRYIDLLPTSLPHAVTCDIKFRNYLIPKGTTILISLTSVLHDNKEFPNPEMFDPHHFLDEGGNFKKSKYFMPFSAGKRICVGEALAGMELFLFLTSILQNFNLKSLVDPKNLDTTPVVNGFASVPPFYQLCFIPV
Sequence of Cytochrome P450 2D6 (Homo sapiens) (P10635 whole entry, looked up): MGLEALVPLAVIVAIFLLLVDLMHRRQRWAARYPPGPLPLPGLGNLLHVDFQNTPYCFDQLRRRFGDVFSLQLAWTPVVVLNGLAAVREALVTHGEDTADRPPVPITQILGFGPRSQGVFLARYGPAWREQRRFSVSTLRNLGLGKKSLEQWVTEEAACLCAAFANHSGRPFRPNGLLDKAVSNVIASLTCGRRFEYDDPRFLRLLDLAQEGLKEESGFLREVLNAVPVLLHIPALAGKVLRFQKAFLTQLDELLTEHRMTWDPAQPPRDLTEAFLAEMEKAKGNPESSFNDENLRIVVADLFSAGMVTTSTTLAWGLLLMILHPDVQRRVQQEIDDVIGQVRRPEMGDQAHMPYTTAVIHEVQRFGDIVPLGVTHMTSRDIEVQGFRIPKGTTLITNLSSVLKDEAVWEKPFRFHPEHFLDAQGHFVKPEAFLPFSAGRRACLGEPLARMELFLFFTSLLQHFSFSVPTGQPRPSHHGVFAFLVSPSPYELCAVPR
Sequence of 3',5'-cyclic-AMP phosphodiesterase 4B (Homo sapiens) (Q07343 whole entry, looked up): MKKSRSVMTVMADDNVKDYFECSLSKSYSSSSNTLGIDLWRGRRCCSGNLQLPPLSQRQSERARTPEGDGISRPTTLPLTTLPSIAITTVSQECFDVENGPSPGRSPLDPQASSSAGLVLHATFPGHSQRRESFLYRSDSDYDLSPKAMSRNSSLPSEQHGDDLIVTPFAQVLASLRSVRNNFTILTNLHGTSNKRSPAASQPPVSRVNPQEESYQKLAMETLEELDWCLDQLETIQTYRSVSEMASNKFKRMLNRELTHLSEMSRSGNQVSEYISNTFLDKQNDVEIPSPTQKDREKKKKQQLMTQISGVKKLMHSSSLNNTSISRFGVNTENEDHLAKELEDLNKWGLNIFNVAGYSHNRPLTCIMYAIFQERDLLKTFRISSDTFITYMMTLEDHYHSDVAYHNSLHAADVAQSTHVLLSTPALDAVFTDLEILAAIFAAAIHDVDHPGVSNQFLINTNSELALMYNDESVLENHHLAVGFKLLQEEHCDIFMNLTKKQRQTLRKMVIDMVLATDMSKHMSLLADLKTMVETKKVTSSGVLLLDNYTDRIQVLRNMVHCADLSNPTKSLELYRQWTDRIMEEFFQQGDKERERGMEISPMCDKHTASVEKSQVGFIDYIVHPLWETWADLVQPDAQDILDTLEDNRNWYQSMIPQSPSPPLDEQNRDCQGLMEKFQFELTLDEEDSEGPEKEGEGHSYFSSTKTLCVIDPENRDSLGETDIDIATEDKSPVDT

With `Cc1ccnc(NS(=O)(=O)c2ccc(N)cc2)n1`, the compound was called inactive in [1]. Moreover, the Potency result in experiment [2] and in experiment [3] was “inactive” in each case.
On to `O=C(O)c1cc2cc(Cc3cccnc3)ccc2o1`, for which the outcome in experiment [1] and in experiment [4] was inactive. Moreover, the Potency entry in experiment [3] and in experiment [5] was “inactive” in each case.
As to `O=C(COc1ccc(Cl)cc1)N1CCN(Cc2ccc3c(c2)OCO3)CC1`, the call in experiment [1] was inactive. The Potency result in experiment [5] is “inactive”. Besides, the Potency in experiment [6] was 199 nM (active).
On to `CCOC(=O)n1ccn(C)c1=S`, for which the call in experiment [1] was inactive. In addition, the Potency entry in experiment [3] is “inactive”.
As for `COc1c(C)c2c(c(O)c1C/C=C(\C)CCC(=O)O)C(=O)OC2`, in experiment [1], the call was inactive. The Potency result in experiment [2], in experiment [5] and in experiment [6] was “inactive” each time.
As to `Cc1c(N(C)CS(=O)(=O)O)c(=O)n(-c2ccccc2)n1C`, the compound was classed as inactive in [1]. Moreover, the Potency result in [3] was “inactive”.
With `C[N+]1(CCCCC[N+]2(C)CCCC2)CCCC1`, the call in experiment [1] and in experiment [4] was inactive.
`CCCn1c(=O)[nH]c(=O)c2[nH]cnc21`: the call in experiment [1] and in experiment [4] was inactive. Further, the Potency entry in experiment [2], in experiment [3] and in [6] was “inactive” each time.
As to `CC(C)(C(=O)c1cccnc1)c1cccnc1`, the call in [1] was inactive. Moreover, in experiment [3], the Potency is 1260 nM (active). For the same compound, the Potency entry in experiment [5] was “inactive”.
As to `CCn1cc(C(=O)O)c(=O)c2cnc(N3CCCC3)nc21`, the compound was called inactive in experiment [1]. For the same compound, in [3], the Potency entry is “inactive”.
On to `Nc1nc2ncc(CNc3ccc(C(=O)N[C@@H](CCC(=O)O)C(=O)O)cc3)nc2c(=O)[nH]1`, for which the compound was classed as inactive in experiment [1]. Moreover, the Potency entry in experiment [3] is “inactive”.
On to `CC(C)NC[C@@H](O)COc1cccc2ccccc12`, for which the call in experiment [1] and in experiment [4] was inactive. Besides, the Potency result in experiment [3] is “inactive”.
With `C[C@@H]1C(=O)NC2=Nc3cccc(Cl)c3CN21`, the outcome in experiment [1] and in experiment [4] was inactive.
In the case of `CN1CCC(=C2c3ccccc3Sc3ccccc32)CC1`, the call in [1] was inactive. In [3], the Potency entry is “inactive”. In experiment [6], the Potency is 3980 nM (active).
Take `CC(C)COC(=O)OCN1C(=O)CN(CCN2CC(=O)N(COC(=O)OCC(C)C)C(=O)C2)CC1=O`: the compound was called inactive in experiment [1] and in experiment [4].
Turning to `Oc1ccc(Cl)cc1Sc1cc(Cl)ccc1O`, the result in experiment [1], in experiment [8], in experiment [10], in experiment [12] and in experiment [17] was inactive. The Potency result in experiment [7], in experiment [9], in experiment [11], in experiment [13], in [14] and in [15] was “inactive” in each case. Also, the Potency entry in experiment [16] is “inactive”.
With `Nc1cc(Cl)c(NC2=NCCN2)c(Cl)c1`, the compound was called inactive in experiment [1] and in experiment [4].
For the compound `COc1cc(NS(C)(=O)=O)ccc1Nc1c2ccccc2nc2ccccc12`, the compound was called inactive in [1] and in experiment [4]. In addition, the Potency result in experiment [2] and in experiment [5] was “inactive” in each case.
For the compound `CC(=O)Nc1c(I)cc(I)c(C(=O)O)c1I`, in experiment [3], the Potency result was “inactive”.
Consider `CC(Cc1cccc(C(F)(F)F)c1)NCCOC(=O)c1ccccc1` (configuration not stated), for which, in experiment [5], the Potency entry is “inactive”.
